Assay outcomes deposited in PubChem by National Center for Advancing Translational Sciences (NCATS).
Most compounds without a hit are left out; they make up all but 16% or so of the library.
DT40 TDP1 CPT = qHTS for Inhibitors of human tyrosyl-DNA phosphodiesterase 1 (TDP1): qHTS in cells in presence of CPT. chicken DT40 Tdp1-/-;hTDP1 cells + 20 nM CPT, ATP luminescence, 48 h. Potency, µM (highest dose often 46.2 µM), without a hit: at the top dose activity change, negative = growth inhibition, actives largely listed as inhibitors. 420,000 compounds, 12% hits; note: potency is the fitted concentration of half-maximal effect; % is set by controls: 0 for no effect and ±100 for the full control effect; nearly all actives have a fitted effect of over 55% in size
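Cell growth measured by CellTiter-Glo luminescence after a minimum 48 h, 37 C compound exposure with 20 nM CPT in Tdp1-knockout DT40 cells stably expressing hTDP1, seeded 400/well; qHTS titration format.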
DT40 TDP1 no CPT = qHTS for Inhibitors of human tyrosyl-DNA phosphodiesterase 1 (TDP1): qHTS in cells in absence of CPT; DT40 Tdp1-/- hTDP1 cells, no CPT, ATP luminescence, 48 h; Potency, µM (top dose mostly 46.2 µM), inactives show at the highest dose activity change, negative = growth inhibition, most hits filed as inhibitors; 420,000 compounds, 15% hits; note: potency is the fitted concentration of half-maximal effect; % is set by controls: 0 for no effect and ±100 for the full control effect; nearly all actives have a fitted effect of over 55% in size
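No-CPT arm: Tdp1-/-;hTDP1 DT40 cells (400/well) plus compounds, incubated ≥48 hr at 37 °C. Readout CellTiter-Glo luminescence.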
miR-21 act = qHTS Assay for Modulators of miRNAs and/orActivators of miR-21 | HeLa miR-21 FLuc reporter, luciferase, 48 h | Potency, µM (titrated, usually from 38.3 µM), without a hit: at the highest dose activity change, positive = activation, most hits filed as activators | 340,000 tested, under 10 active;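 note: % of control where 0% means no effect; miR-21 action dims this reporter so a rising signal means less miR-21 action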
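Using DMEM plus 10% FBS, HeLa miR-21-FLuc cells are incubated with test compounds (final up to about 40uM) for 48 hours; firefly luciferase signal is then imaged following reagent-mediated lysis.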
TDP1 block = qHTS Assay for Inhibitors of Tyrosyl-DNA Phosphodiesterase (TDP1) | recombinant TDP1, AlphaScreen DNA substrate cleavage | 350,000 compounds, 0.28% hits | Tyrosyl-DNA phosphodiesterase 1 (Homo sapiens), Q9NUW8 | AID 485290, 2010 | Potency, µM (doses to about 130 µM), inactives show at the top dose activity change, negative = inhibition, actives largely listed as inhibitors; note: potency is the fitted concentration of half-maximal effect; % is set by controls: 0 for no effect and ±100 for the full control effect; nearly all actives have a fitted effect of over 40% in size
Target sequence (Q9NUW8 whole entry, looked up): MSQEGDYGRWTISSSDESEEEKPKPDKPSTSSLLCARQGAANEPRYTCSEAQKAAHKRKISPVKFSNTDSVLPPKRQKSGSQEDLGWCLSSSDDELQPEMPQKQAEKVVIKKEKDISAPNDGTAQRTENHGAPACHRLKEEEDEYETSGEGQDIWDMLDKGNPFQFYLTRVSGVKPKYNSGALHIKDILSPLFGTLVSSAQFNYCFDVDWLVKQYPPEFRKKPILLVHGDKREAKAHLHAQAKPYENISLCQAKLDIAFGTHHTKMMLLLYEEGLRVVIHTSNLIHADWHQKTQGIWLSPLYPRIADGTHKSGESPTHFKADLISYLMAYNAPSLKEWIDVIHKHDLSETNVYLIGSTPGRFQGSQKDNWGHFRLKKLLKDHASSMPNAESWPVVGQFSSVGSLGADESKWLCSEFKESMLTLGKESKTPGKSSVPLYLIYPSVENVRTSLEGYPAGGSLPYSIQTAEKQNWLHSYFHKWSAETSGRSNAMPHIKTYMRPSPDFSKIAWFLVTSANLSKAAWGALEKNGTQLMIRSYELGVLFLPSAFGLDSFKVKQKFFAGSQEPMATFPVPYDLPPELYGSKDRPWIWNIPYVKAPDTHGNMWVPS
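Tdp1 1 nM final; 15 min RT w/ cpd; substrate 15 nM, 5 min; beads 10 ug/ml, 10 min; AlphaScreen read. Neg ctrl: no enzyme.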
uPA surface inh = qHTS for Inhibitors of Cell Surface uPA Generation; 330,000 compounds, 0.31% hits; Potency, µM (titrated, usually from 38.3 µM), inactives show top-dose activity change, negative = inhibition, usual class: inhibitors; cell surface uPA generation assay, qHTS; active = well fitted inhibition curve with a large enough effect; inconclusive = small, poorly fitted or top-dose-only effect; inactive = no such curve, though single readings can be large or run the other way; tested in mouse RAW 264.7 cells; note: potency is the fitted concentration of half-maximal effect; % is set by controls: 0 for no effect and ±100 for the full control effect; nearly all actives have a fitted effect of over 55% in size
* marks the source's active call; other numbers are inactive results; ? = inconclusive; · = no result given; [ ] = dose if it differs, or a comment. Unless noted, calls come from the whole dose curve; as a rule, active = well fitted curve in the direction sought with a large enough effect; inconclusive = small, poorly fitted or top-dose-only effect, or another doubt; inactive = no such curve, though single readings can be large; an effect the other way counts as inactive or inconclusive.

SMILES	DT40 TDP1 CPT	DT40 TDP1 no CPT	miR-21 act	TDP1 block	uPA surface inh
Cc1ccc(-n2c(SCC(=O)N3CCCc4ccccc43)nc3c([nH]c4ccccc43)c2=O)cc1	-10%	-20%	-37%	5%	·
Cc1nc(C(F)(F)F)c(C(=O)N/N=C(\N)c2ccccn2)s1	13µM*	4.1µM*	26%	5%	-15%
Cc1ccc(S(=O)(=O)N2CCC(C(=O)N3CCCCCCC3)CC2)cc1C	16µM*	?	·	·	·
O=C(N/N=C/c1cccc(O)c1)c1cc(-c2ccc3c(c2)OCO3)n[nH]1	21µM*	21µM*	-12%	5%	-12%
CCCCC[C@H](CC(=O)NO)C(=O)N[C@H](C(=O)N1CCC[C@H]1CO)C(C)C	·	·	·	9%[56.1 µM]	·
FC(F)(F)COc1nc(N2CCOCC2)nc(N(c2ccccc2)c2ccccc2)n1	?	21µM*	20%	2%	1%
CC(C)c1nc2cc(C(=O)N(C)Cc3ccc(F)cc3)ccc2o1	?	-22%	-15%	2%	0%
CCOc1ccc(CNC(=O)c2ccc3c(c2)nc2n3CCC(C)C2)cc1OC (configuration not stated)	2%	-4%	2%	3%	·
CN(c1ccc(OCC(=O)NCCc2ccccc2)cc1)S(=O)(=O)c1ccc(Cl)cc1	?	?	·	·	0%
Cc1ccc(C)c(NC(=O)CN(C)C(=O)c2ccc3[nH]c4c(c3c2)CC(C)CC4)c1 (configuration not stated)	?	?	·	9%	4%
CCOc1ccc(OCC(=O)OCc2cc(=O)n3cc(Br)ccc3n2)cc1	-1%	3%	·	-3%[56.1 µM]	2%
CCC(C)c1ccccc1NC(=O)CN(C)CCOc1ccc(Cl)cc1 (configuration not stated)	?	23µM*	1%	·	4%
COCCN(Cc1cc2cc(C)c(C)cc2nc1Cl)C(=O)Nc1ccccc1	?	?	1%	6%	-10%
C=CCn1c(SCC(=O)c2cccs2)nc2sc(C)cc2c1=O	?	21µM*	5%	5%	-7%
CC(/C=N/NC(=O)c1cc(-c2ccncc2)nc2ccccc12)=C\c1ccco1	2.6µM*	3.7µM*	22%	12%	?
Cc1cc(=O)[nH]c(-n2nc(C)cc2C)n1	23µM*	23µM*	1%	3%	-1%
COC(=O)C1CCN(Cc2ccc3c(c2)CN(C(=O)c2cc(C)nc(C)n2)CCO3)CC1	8%[9.04 µM]	-9%	·	·	·
O=S1(=O)N[C@@H](Cc2ccccc2)COc2cccc(N3CCN(Cc4ccccc4F)CC3)c21	?	18µM*	·	·	·
CCOC(=O)c1ccc(S(=O)(=O)N2CCN(C/C=C/c3ccccc3)CC2)cc1	?	13µM*	·	1%	9%
CCCN1C2=C(C(=O)CC(C)(C)C2)C(c2ccc(F)cc2)C2=C1c1ccccc1C2=O (configuration not stated)	20µM*	?	-27%	0%	·
CCN(CC)CCCNC1=C(Cl)C(=O)c2ccccc2C1=O	3.3µM*	4.1µM*	?	·	-15%
COc1ccc(N2C(=O)c3cccc4c(N(C)CCO)ccc(c34)C2=O)cc1	?	?	-23%	·	-4%
Cc1ccc(-c2cc(C(=O)OCC(=O)c3ccccc3)c3cccc(Cl)c3n2)cc1	?	6.5µM*	-10%	·	·
COc1cccc(NC(=O)c2cc(-c3cccnc3)nc3c(Cl)cccc23)c1	?	?	1%	4%	·
CCOCCCNC(=O)CN1C(=O)CCn2nc(-c3cccn3C)cc21	8%	7%	0%	5%	·
SMILES	DT40 TDP1 CPT	DT40 TDP1 no CPT	miR-21 act	TDP1 block	uPA surface inh
COc1ccc(CCNS(=O)(=O)c2ccc3c(c2)CC(C)N3C(=O)C2CCC2)cc1OC (configuration not stated)	?	13µM*	0%	0%	·
CC(=O)c1cccc(OCC(O)CN2CCN(S(=O)(=O)c3c(F)cccc3F)CC2)c1 (configuration not stated)	?	?	0%	·	5%
CCS(=O)(=O)Nc1cccc(C2=NN(S(=O)(=O)c3ccccc3)C(c3cccs3)C2)c1 (configuration not stated)	-7%	3%	-9%	4%	·
Cc1ccccc1Nc1c(-c2ccc(N3CCOCC3)cc2)nc2ccc(Cl)cn12	18µM*	16µM*	-9%	8%	·
O=C(/C=C/c1ccccc1Cl)Nc1ccncc1	?	?	-45%	-2%	-4%
CS(=O)(=O)c1ncc(Cl)c(C(=O)Nc2ccc(N3CCOCC3)cc2)n1	1.2µM*	1.1µM*	?	5%	?
O=C(CSc1nnnn1C1CC1)Nc1cc(S(=O)(=O)N2CCCC2)ccc1Cl	-24%	-26%	·	-1%	-2%
CCc1c(C)sc2nc3c(C(=O)N4CCOCC4)cc(C(=O)c4cc(F)ccc4O)cn3c(=O)c12	23µM*	16µM*	0%	5%	-6%
COCCCNC(=O)CSc1nc2c(sc3ccccc32)c(=O)n1CCc1ccccc1	-17%	-20%	-3%	1%	·
OC1CCN(Cc2cn(Cc3ccccc3)nc2-c2cc3ccccc3o2)CC1	-9%	-25%	-28%	3%	0%
N#Cc1ccc(N2CCCC2C(=O)O)c([N+](=O)[O-])c1 (configuration not stated)	5%	-2%	0%	3%	1%
COC(=O)/C=C/C(=O)Nc1cccnc1	16µM*	?	7%	-5%	-11%
CCOCCn1c(CN2CCN(C)CC2)nc2c1c(=O)n(C)c(=O)n2C	-6%	2%	-1%	·	0%
COc1ccccc1-c1cc(C(F)(F)F)nc(S(=O)(=O)CCCC(=O)Nc2cc(Br)ccc2O)n1	-16%	-19%	?	9%	·
O=C(c1ccc2c(=O)n(CCc3ccccc3)c(=O)[nH]c2c1)N1CCN(C(=O)c2ccco2)CC1	13µM*	11µM*	·	·	·
COc1ccc(NS(=O)(=O)c2ccc3[nH]c4c(c3c2)CCCC4)c(OC)c1	21µM*	21µM*	?	7%	·
